Test results reported in PMC5540273 (PLoS ONE, 2017).

Legend:
Details in all cases: concentration: 1 μM,replicates: in singlicate; n = 1
PCTK2 = test system: T1, PCTK2
T1 construct: gene CDK17

PCTK3 = test system: T2, PCTK3
T2 construct: gene CDK18

PDGFRA = test system: PDGFRA
PDGFRB = test system: PDGFRB
PDPK1 = test system: PDPK1
PFTAIRE2 = test system: PFTAIRE2
PFTK1 = test system: T3, PFTK1
T3 construct: gene CDK14

PHKG1 = test system: PHKG1
PHKG2 = test system: PHKG2
PIK3C2B = test system: PIK3C2B
PIK3C2G = test system: PIK3C2G
PIK3CA = test system: PIK3CA
PIK3CB = test system: PIK3CB
PIK3CD = test system: PIK3CD
PIK3CG = test system: PIK3CG
PIK4CB = test system: T4, PIK4CB
T4 construct: gene PI4KB

PIKFYVE = test system: PIKFYVE
PIM1 = test system: PIM1
PIM2 = test system: PIM2
PIM3 = test system: PIM3
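Also: KINOMEscan kinase panel screen.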

| Structure (SMILES) | %Inh (PCTK2) [%] | %Inh (PCTK3) [%] | %Inh (PDGFRA) [%] | %Inh (PDGFRB) [%] | %Inh (PDPK1) [%] | %Inh (PFTAIRE2) [%] | %Inh (PFTK1) [%] | %Inh (PHKG1) [%] | %Inh (PHKG2) [%] | %Inh (PIK3C2B) [%] | %Inh (PIK3C2G) [%] | %Inh (PIK3CA) [%] | %Inh (PIK3CB) [%] | %Inh (PIK3CD) [%] | %Inh (PIK3CG) [%] | %Inh (PIK4CB) [%] | %Inh (PIKFYVE) [%] | %Inh (PIM1) [%] | %Inh (PIM2) [%] | %Inh (PIM3) [%] |
| --- | --- | --- | --- | --- | --- | --- | --- | --- | --- | --- | --- | --- | --- | --- | --- | --- | --- | --- | --- | --- |
| Cc1cc2cn[nH]c2cc1-c1cccc2c(N)c(C(N)=O)nnc12 | 14 | 26 | 34 | 18 | 0 | 29 | 0 | 26 | 0 | 0 | 13 | 0 | 0 | 46 | 0 | 26 | 0 | 0 | 0 | 0 |
| Cl.Cl.Nc1nc(-c2ccc3c(N)n[nH]c3c2)cc(N2CCCC(NC(=O)c3ccccc3)C2)n1 (centres unmarked) [GSK2286775] | 21 | 11 | 0 | 21 | 85 | 18 | 18 | 0 | 0 | 14 | 43 | 14 | 0 | 2 | 4 | 27 | 6 | 25 | 0 | 25 |
| COc1ccc(C[C@@H](CN)NC(=O)c2cc(Br)c(-c3ccnc4[nH]ccc34)s2)cc1.Cl.Cl [GSK1389063] | 0 | 0 | 62 | 96.3 | 32 | 3 | 16 | 45 | 24 | 0 | 0 | 0 | 52 | 2 | 0 | 19 | 0 | 34 | 0 | 6 |
| O=C(NCCNc1ccnc(NCc2ccc(F)cc2)n1)c1cc2ccccc2s1 [GSK1379944] | 0 | 14 | 0 | 86 | 15 | 7 | 11 | 0 | 0 | 0 | 0 | 0 | 0 | 0 | 0 | 5 | 0 | 0 | 0 | 0 |
| Nc1nc(Nc2ccccc2)cc(-c2ccc3c(N)n[nH]c3c2)n1 [GSK2225749] | 0 | 0 | 4 | 2 |  | 15 | 9 | 0 | 0 | 2 | 20 | 0 | 0 | 22 | 0 | 15 | 27 | 12 | 0 | 0 |
| NC(=O)c1cc(-c2ccccc2)cc2c(C3CCNCC3)c[nH]c12 [GSK301362] | 0 | 0 | 0 | 67 | 0 | 21 | 17 | 17 | 0 | 0 | 0 | 0 | 0 | 6 | 2 | 0 | 0 | 17 | 0 | 7 |
| C[C@@H]1CCN(C(=O)CC#N)C[C@@H]1N(C)c1ncnc2[nH]ccc12 | 0 | 8 | 0 |  | 0 | 0 | 21 | 15 | 13 | 0 | 0 | 0 | 0 | 0 | 0 | 0 | 36 | 0 | 0 | 0 |
| O=C(NCCCN1CCOC1=O)c1cnc(NCc2cc(Cl)ccc2Cl)nc1NC1CCCC1 | 0 | 13 | 0 | 30 | 28 | 0 | 7 | 0 | 13 | 4 | 8 | 0 | 2 | 0 | 0 | 12 | 36 | 9 | 16 | 10 |
